Screening data as filed in PubChem.
Chronic BCR inh – qHTS Assay to Find Inhibitors of Chronic Active B-Cell Receptor Signaling; ABC-DLBCL IkBa-CBG/CBR reporter, luminescence ratio, 4 h; Potency, µM (highest dose often 46.1 µM), actives largely listed as inhibitors; 340,000 compounds, 0.05% hits; active = well fitted inhibition curve with a large enough effect in the signal ratio, with a control signal flat, not every such curve was filed as active; inconclusive = small, poorly fitted or top-dose-only effect, or effect the other way, or a change in a side signal; the % refers to the signal ratio
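TMD8 human ABC-DLBCL cells with doxycycline-inducible IκBα–green luciferase fusion and unfused red luciferase, in 0.5% FBS medium; compounds up to 46 uM, 4 h at 37C. Green/red luminescence ratio, filter-overlap corrected, fitted to concentration-response curves.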
DT40 TDP1 no CPT – qHTS for Inhibitors of human tyrosyl-DNA phosphodiesterase 1 (TDP1): qHTS in cells in absence of CPT; DT40 Tdp1-/- hTDP1 cells, no CPT, ATP luminescence, 48 h; Potency, µM (doses to about 46.2 µM), most hits filed as inhibitors; 420,000 compounds, 15% hits; also: nearly all actives have a fitted effect of over 55% in size
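No-CPT arm: Tdp1-/-;hTDP1 DT40 cells (400/well) plus compounds, incubated ≥48 hr at 37 °C. Readout CellTiter-Glo luminescence.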
TDP1 cell CPT – qHTS for Inhibitors of human tyrosyl-DNA phosphodiesterase 1 (TDP1): qHTS in cells in presence of CPT. 420,000 compounds, 12% hits. Potency, µM (titrated, usually from 46.2 µM), hits mostly inhibitors. chicken DT40 Tdp1-/-;hTDP1 cells + 20 nM CPT, ATP luminescence, 48 h. AID 686979, 2013; also: nearly all actives have a fitted effect of over 55% in size
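Cell growth measured by CellTiter-Glo luminescence after a minimum 48 h, 37 C compound exposure with 20 nM CPT in Tdp1-knockout DT40 cells stably expressing hTDP1, seeded 400/well; qHTS titration format.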
SW480 rerep – A quantitative high throughput screen for small molecules that induce DNA re-replication in SW480 colon adenocarcinoma cells; 340,000 compounds, 1.8% hits; Potency, µM (top dose mostly 46.1 µM), usual class: activators; SW480 DNA re-replication, Hoechst DNA content imaging, 48 h; also: nearly all actives have a fitted effect of over 55% in size
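Per well, 250 cells were exposed to pinned compound for 48 hr. Nuclear DNA was visualised with Hoechst (40 min, 37 C) and total object intensity recorded by fluorescence scanning.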
MCF10A rerep – A quantitative high throughput screen for small molecules that induce DNA re-replication in MCF 10a normal breast cells. MCF 10A DNA re-replication, Hoechst nuclear intensity, 48 h. Potency, µM (titrated, usually from 46.1 µM), most hits filed as activators. 350,000 compounds, 2.9% hits; also: nearly all actives have a fitted effect of over 50% in size
IL-1B inflam inh – qHTS for Inhibitors of Inflammasome Signaling: IL-1-beta AlphaLISA Primary Screen; THP-1 LPS/ATP IL-1B secretion, AlphaLISA, 16 h; hits give low values; activity change, % at 57.5 µM; 360,000 compounds, 4.7% hits; AID 743279, 2014; in the data active = activity change below about -50%; inconclusive = mostly about -30% to -49%
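THP-1 cells pretreated 1 hr with compounds (up to 57.5 uM final), then stimulated with LPS (250 ng/mL final) plus ATP (1.25 mM final); secreted IL-1B measured by AlphaLISA after 16 hr, decreased signal indicating inhibition.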
Large screens that a line does not name were inactive. An excerpt weighted towards active compounds, which were near 19% of everything screened. Unless noted, calls follow the shape of the dose curve; as a rule, active = well fitted curve in the direction sought with a large enough effect; inconclusive = small, poorly fitted or top-dose-only effect, or another doubt; inactive = no such curve, though single readings can be large; an effect the other way counts as inactive or inconclusive.

Cc1cccc(OCCSc2nncn2C)c1	Chronic BCR inh inconclusive, TDP1 cell CPT inconclusive
CCCCC(=O)NCCNc1nc2c(c(=O)n(C)c(=O)n2C)n1Cc1ccc(F)cc1	DT40 TDP1 no CPT inconclusive
O=C(Nc1nc(-c2ccc(S(=O)(=O)N3CCCC3)cc2)cs1)c1ccco1	DT40 TDP1 no CPT 18.4µM, TDP1 cell CPT 23.1µM
Nc1ncnc2c1nc(Sc1ccc(Cl)cc1)n2[C@H]1OC2COP(=O)(O)O[C@H]2[C@@H]1O (stereo partly drawn)	none (no result: Chronic BCR inh, SW480 rerep, MCF10A rerep, IL-1B inflam inh)
Cc1ccc(C)c2[nH]c(=O)c(C(c3nnnn3C(C)(C)C)N3CC=C(c4ccc(F)cc4)CC3)cc12 (stereo not drawn)	DT40 TDP1 no CPT 16µM, TDP1 cell CPT inconclusive, SW480 rerep 0.16µM, MCF10A rerep inconclusive
O=C(c1ccc2c(c1)OCCO2)C1CCN(C(=O)Nc2ccccc2F)CC1	Chronic BCR inh inconclusive, DT40 TDP1 no CPT inconclusive
O=C(Cc1ccc(Cl)cc1)OCC(=O)N1CCCCCC1	none
COc1ccc([C@H]2CC(=O)C[C@@H](CCn3cc(C(C)C)nn3)O2)cc1	none (no result: Chronic BCR inh, SW480 rerep, MCF10A rerep)
Cc1csc2nc(O)c(C(=O)NCCCc3ccccc3)c(=O)n12	Chronic BCR inh inconclusive, DT40 TDP1 no CPT 15µM, TDP1 cell CPT 15µM
COc1cccc(C2c3[nH]c4ccccc4c3CCN2C(=O)c2ccccc2F)c1OC (stereo not drawn)	Chronic BCR inh inconclusive, TDP1 cell CPT inconclusive, IL-1B inflam inh inconclusive
CCOC(=O)Cn1nc(C)c(NC(=O)COc2ccc(F)cc2F)c1C	none (no result: DT40 TDP1 no CPT, TDP1 cell CPT, SW480 rerep, MCF10A rerep, IL-1B inflam inh)
Cc1ccc(C)c(S(=O)(=O)NCc2ccc(C(=O)N3CCN(c4ccccc4)CC3)cc2)c1	DT40 TDP1 no CPT inconclusive, TDP1 cell CPT inconclusive, IL-1B inflam inh -63
COc1ccccc1NS(=O)(=O)c1ccc(C(=O)N2CCN(c3ccccn3)CC2)cc1	DT40 TDP1 no CPT 13µM, TDP1 cell CPT 23µM
COc1ccc(C(=O)NC(=S)NNC(=O)COc2ccccc2)cc1	DT40 TDP1 no CPT inconclusive, TDP1 cell CPT 15µM, MCF10A rerep inconclusive
O=C(c1ccc(CNS(=O)(=O)c2ccc(F)cc2)cc1)N1CCCCCC1	DT40 TDP1 no CPT 15µM, TDP1 cell CPT inconclusive (no result: Chronic BCR inh, SW480 rerep, MCF10A rerep)
N#Cc1c(NCc2ccccc2)ccnc1NCc1cccnc1	Chronic BCR inh inconclusive, DT40 TDP1 no CPT 8.2µM, TDP1 cell CPT 23µM, IL-1B inflam inh inconclusive
CCn1c(C)c(C)c2cc(C(=O)N3CCN(c4ccccc4)CC3)ccc21	DT40 TDP1 no CPT inconclusive, TDP1 cell CPT 18µM, SW480 rerep inconclusive
COc1ccc(N2Cc3cccc(C(=O)Nc4ccc(C)c(C)c4)c3C2=O)cc1	none (no result: Chronic BCR inh, SW480 rerep, MCF10A rerep, IL-1B inflam inh)
COc1ccccc1CNC(=O)c1ccc(N2CCOCC2)c([N+](=O)[O-])c1	IL-1B inflam inh -55
COc1cccc(-c2sc3ccc(OC)cc3c2C#CC2(O)CCCCC2)c1	DT40 TDP1 no CPT 23.1µM, TDP1 cell CPT inconclusive, SW480 rerep inconclusive, MCF10A rerep inconclusive
COc1ccc2c(c1)[C@@H]1[C@H](CO2)[C@H](c2ccccc2)[C@]2(C)C(=O)Nc3ccc(C)cc3C(=O)N12	DT40 TDP1 no CPT inconclusive, TDP1 cell CPT 18µM
Cc1ccc2nc(-c3ccc(C)c(NC(=O)COc4ccc(Br)cc4)c3)oc2c1	TDP1 cell CPT inconclusive (no result: Chronic BCR inh, SW480 rerep, MCF10A rerep, IL-1B inflam inh)
CCOc1cccnc1Sc1ccccc1	MCF10A rerep inconclusive (no result: Chronic BCR inh)
CCOC(=O)c1sc(N(Cc2ccccc2)C(=O)COC(=O)c2ccccc2O)nc1C	DT40 TDP1 no CPT inconclusive
